Records with an inconclusive call do not appear. Calls of active or inactive are those of the source. Unless noted, calls follow the shape of the full dose curve.
What was measured:
[1] = Nuclear factor erythroid 2-related factor 2/antioxidant responsive element (Nrf2/ARE) small molecule agonists: qHTS cell viability counter screen in human keratinocytes (AID 1919968; active = well fitted curve in the direction sought with a large enough effect in the repeat runs; an effect the other way counts as inactive or inconclusive; also: nearly all actives have a fitted effect of over 55% in size; also: potency is read from the fitted curve at half-maximal effect)
Procedure, shortened: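 Viability counter-screen: KeratinoSens reporter cells, DMSO-delivered compounds, 23 h at 37 C, CellTiter-Fluor fluorescence.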

[2] = Nuclear factor erythroid 2-related factor 2/antioxidant responsive element (Nrf2/ARE) small molecule agonists: luciferase reporter gene qHTS assay in human keratinocytes (AID 1919969); also: nearly all actives have a fitted effect of over 35% in size; also: potency is read from the fitted curve at half-maximal effect
[3] = biological target: Gonadotropin-releasing hormone receptor (Homo sapiens) (UniProt P30968); assay: Human gonadotropin-releasing hormone receptor (GnRHR) small molecule agonists, calcium flux assay in GnRHR-HEK293 cells (AID 1920063); also: nearly all actives have a fitted effect of over 35% in size; also: potency is read from the fitted curve at half-maximal effect
Procedure, shortened: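 Tox21-format agonist screen using human GnRHR-expressing HEK293 cells and a fluorescent calcium dye; kinetic 3-min fluorescence reading after compound addition, 15-point concentration series run in triplicate.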

[4] = biological target: KiSS-1 receptor (Homo sapiens) (UniProt Q969F8); assay: Human kisspeptin (KISS1R) small molecule agonists, calcium flux assay in KISS1R-HEK293 cells (AID 1920064; active = well fitted curve in the direction sought with a large enough effect in the repeat runs; an effect the other way counts as inactive or inconclusive)
Procedure, shortened: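 Intracellular calcium mobilization in KISS1R-HEK293 cells was recorded by fluorescence (Ex/Em 480/540) for 3 min following compound addition to cells pre-loaded 1 h with calcium dye.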

[5] = p53 small molecule agonists, cell-based qHTS assay with human liver microsomes (AID 1963577);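 also: p53 response element beta-lactamase reporter cells with liver microsomes plus NADPH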
Procedure, shortened: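 HLM-supplemented p53RE-bla reporter assay: 16 h compound exposure at 37 C, microsomes and NADPH each 0.5 mg/mL final, read by fluorescence intensity.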

[6] = p53 small molecule agonists, cell-based qHTS assay with rat liver microsomes (AID 1963578)
Procedure, shortened: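 Quantitative HTS of the Tox21 10K library: p53RE-bla cells, rat liver microsomes plus NADPH at 0.5 mg/mL final each, 16 h at 37 C, beta-lactamase fluorescence detection.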

[7] = p53 small molecule agonists, cell-based qHTS assay with human liver microsomes: qHTS cell viability counter screen (AID 1963579); also: nearly all actives have a fitted effect of over 45% in size; also: potency is read from the fitted curve at half-maximal effect
Procedure, shortened: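 Viability of p53RE-bla cells is measured as CellTiter-Glo luminescence following a 16 h, 37 C incubation with compound, liver microsomes from human donors and NADPH.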

[8] = p53 small molecule agonists, cell-based qHTS assay with rat liver microsomes: qHTS cell viability counter screen (AID 1963580); also: nearly all actives have a fitted effect of over 45% in size; also: potency is read from the fitted curve at half-maximal effect
Procedure, shortened: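 Viability is assessed in parallel with the p53 reporter read: HCT-116 p53RE-bla cells receive compounds plus rat microsomes and NADPH (0.5 mg/mL final apiece), incubate 16 h at 37 C, and then CellTiter-Glo luminescence is recorded.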

[9] = p53 small molecule agonists, cell-based qHTS assay: qHTS cell viability counter screen (AID 1963581); also: nearly all actives have a fitted effect of over 45% in size
Procedure, shortened: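 Compounds are pinned onto HCT-116 p53RE-bla cells and left 16 h at 37 C. Following the reporter FRET read, ATP is quantified by CellTiter-Glo luminescence after 30 min at room temperature.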

[10] = p53 small molecule agonists, cell-based qHTS assay (AID 1963582; active = well fitted activation curve with a large enough effect in the signal ratio in the repeat runs, not every such curve was filed as active; the % refers to the signal ratio)
Procedure, shortened: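 Agonist activity was scored from beta-lactamase FRET fluorescence in p53RE-bla cells treated 16 h at 37 C with compounds in DMSO, substrate incubation being 2 h at room temperature.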

[11] = biological target: Muscarinic acetylcholine receptor M1 (Homo sapiens) (UniProt P11229); assay: Cholinergic receptor muscarinic 1 (CHRM1) small molecule antagonists, cell-based qHTS assay (AID 1963588); also: nearly all actives have a fitted effect of over 40% in size
Procedure, shortened: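 CHRM1-CHO calcium-flux assay, antagonist mode. Cells were seeded 18 h, dye-loaded 1 h at 37 C and given compound for 5 min at RT, then acetylcholine was added at 50nM. FDSS fluorescence was read 3 min; 15 concentrations, three runs.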

[12] = cAMP Responsive Elements (CRE) small molecule agonists, cell-based qHTS assay (AID 1963590)
Procedure, shortened: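 FRET-based beta-lactamase readout (LiveBLAzer B/G, 2 h RT) quantified CRE activation in HEK 293T CRE-bla cells after 3 h treatment with DMSO-dissolved compounds.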

[13] = cAMP Responsive Elements (CRE) small molecule antagonists, cell-based qHTS assay (AID 1963591; active = well fitted inhibition curve with a large enough effect in the signal ratio in the repeat runs, not every such curve was filed as active; the % refers to the signal ratio)
Procedure, shortened: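 qHTS in CRE-bla HEK 293T cells: compound in DMSO, then 0.25 uM NKH477 (final), 3 h at 37 °C/5% CO2; beta-lactamase FRET read-out after 2 h substrate incubation.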

[14] = biological target: Beta-2 adrenergic receptor (Homo sapiens) (UniProt P07550); assay: Adrenergic beta2 receptor (ADRB2) small molecule antagonists, cell-based qHTS assay (AID 1963592); also: series mostly up to about 92 µM; nearly all actives have a fitted effect of over 50% in size
Procedure, shortened: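 Cells (CHO, stable ADRB2 overexpression) incubated 18-20hr at 37C; compounds added from DMSO; agonist mix (1nM isoproterenol, 100uM IBMX, 25uM Ro-20-1724) added; 0.5hr RT; d2-cAMP and anti-cAMP-cryptate added; 1hr RT; 665/615 nm read.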

[15] = biological target: D(2) dopamine receptor (Homo sapiens) (UniProt P14416); assay: Dopamine D2 receptor (DRD2) small molecule agonists, cell-based qHTS assay (AID 1963594); also: nearly all actives have a fitted effect of over 35% in size
Procedure, shortened: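 HEK293 cells stably expressing human DRD2, pre-treated with PDE inhibitor Ro20-1724 (0.1 mM final) and compound 10 min at room temperature, then stimulated with NKH477 (200nM […]) for 30 min. cAMP read by HTRF (665/620 nm).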

[16] = biological target: D(2) dopamine receptor (Homo sapiens) (UniProt P14416); assay: Dopamine D2 receptor (DRD2) small molecule antagonists, cell-based qHTS assay (AID 1963595; active = well fitted inhibition curve with a large enough effect in the signal ratio in the repeat runs, with a control signal flat; the % refers to the signal ratio; also: potency is read from the fitted curve at half-maximal effect)
Procedure, shortened: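 Human DRD2 antagonist qHTS measuring cAMP by HTRF. The cells are exposed to compound for 10 min, then to NKH477 (200 nM) and quinpirole (12 nM) for 30 min at RT, with Ro20-1724 (0.1 mM) present throughout.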

[17] = biological target: 5-hydroxytryptamine receptor 2A (Homo sapiens) (UniProt P28223); assay: 5-hydroxytryptamine receptor 2A (HTR2A) small molecule agonists, cell-based qHTS assay (AID 1963587); also: nearly all actives have a fitted effect of over 30% in size; also: potency is read from the fitted curve at half-maximal effect
Procedure, shortened: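 CHO cells stably expressing human HTR2A, plated 18 h, loaded with calcium dye 1 h at 37 C. Agonist mode: compounds added and intracellular calcium fluorescence recorded kinetically for 2 min at 1 sec intervals.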

[18] = biological target: Muscarinic acetylcholine receptor M1 (Homo sapiens) (UniProt P11229); assay: Cholinergic receptor muscarinic 1 (CHRM1) small molecule agonists, cell-based qHTS assay (AID 1963589); also: nearly all actives have a fitted effect of over 35% in size
Procedure, shortened: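 Stable CHRM1-CHO cells (human receptor) were incubated 18 h, dye-loaded for 1 h at 37 C and exposed to test compounds for agonist activity, with calcium-dependent fluorescence followed kinetically.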

[19] = biological target: Beta-2 adrenergic receptor (Homo sapiens) (UniProt P07550); assay: Adrenergic beta2 receptor (ADRB2) small molecule agonists, cell-based qHTS assay (AID 1963593);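 also: CHO cells stably overexpressing human ADRB2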
Procedure, shortened: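 CHO cells stably over-expressing ADRB2 were plated overnight at 37C, then dosed with compounds plus a stimulation mix containing 100uM IBMX and 25uM Ro-20-1724 for 0.5hr at room temperature. cAMP was measured by HTRF competition, 1hr.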

[20] = biological target: 5-hydroxytryptamine receptor 2A (Homo sapiens) (UniProt P28223); assay: 5-hydroxytryptamine receptor 2A (HTR2A) small molecule antagonists, cell-based qHTS assay (AID 1963586); also: nearly all actives have a fitted effect of over 45% in size; also: potency is read from the fitted curve at half-maximal effect
Procedure, shortened: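 Antagonist-mode intracellular calcium assay: DOI (4 nM) added after 5 min compound pre-incubation at room temperature to dye-loaded HTR2A-CHO cells. Fluorescence followed for 3 min, sampled every second.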

Measured: Potency

Beta-2 adrenergic receptor (Homo sapiens), sequence (P07550 whole entry, looked up): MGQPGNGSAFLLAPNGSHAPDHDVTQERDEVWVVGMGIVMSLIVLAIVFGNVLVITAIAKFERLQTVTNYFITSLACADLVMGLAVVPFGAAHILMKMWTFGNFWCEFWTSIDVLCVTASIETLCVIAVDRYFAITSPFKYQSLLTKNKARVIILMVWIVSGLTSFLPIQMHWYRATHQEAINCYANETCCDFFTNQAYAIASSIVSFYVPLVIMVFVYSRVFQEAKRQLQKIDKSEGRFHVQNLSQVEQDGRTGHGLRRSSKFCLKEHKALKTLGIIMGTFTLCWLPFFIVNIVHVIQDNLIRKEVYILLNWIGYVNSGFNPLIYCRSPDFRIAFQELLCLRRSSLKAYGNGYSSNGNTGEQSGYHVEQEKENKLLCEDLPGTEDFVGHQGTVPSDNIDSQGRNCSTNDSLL
D(2) dopamine receptor (Homo sapiens), sequence (P14416 whole entry, looked up): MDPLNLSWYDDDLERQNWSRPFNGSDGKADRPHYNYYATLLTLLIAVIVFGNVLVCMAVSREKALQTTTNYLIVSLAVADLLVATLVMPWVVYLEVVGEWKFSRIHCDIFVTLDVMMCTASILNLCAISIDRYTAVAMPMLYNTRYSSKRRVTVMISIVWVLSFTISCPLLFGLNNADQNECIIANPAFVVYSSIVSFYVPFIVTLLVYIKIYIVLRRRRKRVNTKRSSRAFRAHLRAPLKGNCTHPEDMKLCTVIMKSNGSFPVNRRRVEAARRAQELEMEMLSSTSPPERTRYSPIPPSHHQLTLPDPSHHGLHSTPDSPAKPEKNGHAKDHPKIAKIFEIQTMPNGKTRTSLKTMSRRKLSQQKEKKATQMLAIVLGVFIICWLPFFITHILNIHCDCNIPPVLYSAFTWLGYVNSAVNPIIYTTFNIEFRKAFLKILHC
Gonadotropin-releasing hormone receptor (Homo sapiens), sequence (P30968 whole entry, looked up): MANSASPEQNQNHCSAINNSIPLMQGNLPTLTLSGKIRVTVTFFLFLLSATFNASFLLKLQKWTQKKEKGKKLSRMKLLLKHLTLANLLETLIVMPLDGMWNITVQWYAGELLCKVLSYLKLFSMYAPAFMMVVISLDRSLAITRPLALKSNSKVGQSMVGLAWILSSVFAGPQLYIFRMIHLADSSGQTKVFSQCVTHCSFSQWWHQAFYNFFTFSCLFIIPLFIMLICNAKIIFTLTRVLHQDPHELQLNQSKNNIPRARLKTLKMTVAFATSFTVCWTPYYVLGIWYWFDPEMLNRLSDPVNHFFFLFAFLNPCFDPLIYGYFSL
KiSS-1 receptor (Homo sapiens), sequence (Q969F8 whole entry, looked up): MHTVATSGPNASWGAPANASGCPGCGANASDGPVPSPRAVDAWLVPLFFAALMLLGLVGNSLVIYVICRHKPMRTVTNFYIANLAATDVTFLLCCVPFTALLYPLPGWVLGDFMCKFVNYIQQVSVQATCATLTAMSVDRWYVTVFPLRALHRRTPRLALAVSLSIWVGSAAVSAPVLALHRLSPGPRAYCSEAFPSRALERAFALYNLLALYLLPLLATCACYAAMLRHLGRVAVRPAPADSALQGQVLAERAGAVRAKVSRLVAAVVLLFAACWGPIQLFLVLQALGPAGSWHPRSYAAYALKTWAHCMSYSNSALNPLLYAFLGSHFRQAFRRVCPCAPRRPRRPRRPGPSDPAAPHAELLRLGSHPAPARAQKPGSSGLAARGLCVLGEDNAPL
5-hydroxytryptamine receptor 2A (Homo sapiens), sequence (P28223 whole entry, looked up): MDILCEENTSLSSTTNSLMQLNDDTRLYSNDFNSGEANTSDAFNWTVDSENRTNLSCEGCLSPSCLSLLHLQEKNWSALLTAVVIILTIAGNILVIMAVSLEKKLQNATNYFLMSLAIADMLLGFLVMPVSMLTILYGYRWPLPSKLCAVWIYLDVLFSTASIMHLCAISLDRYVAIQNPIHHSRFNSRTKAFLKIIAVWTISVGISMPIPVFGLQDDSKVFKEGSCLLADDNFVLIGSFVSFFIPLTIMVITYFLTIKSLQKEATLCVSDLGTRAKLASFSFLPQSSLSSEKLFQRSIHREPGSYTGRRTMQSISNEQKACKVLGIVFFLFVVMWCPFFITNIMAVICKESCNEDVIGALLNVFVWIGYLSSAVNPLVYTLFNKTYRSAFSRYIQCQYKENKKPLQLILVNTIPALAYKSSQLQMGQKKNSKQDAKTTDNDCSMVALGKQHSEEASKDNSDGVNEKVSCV
Muscarinic acetylcholine receptor M1 (Homo sapiens), sequence (P11229 whole entry, looked up): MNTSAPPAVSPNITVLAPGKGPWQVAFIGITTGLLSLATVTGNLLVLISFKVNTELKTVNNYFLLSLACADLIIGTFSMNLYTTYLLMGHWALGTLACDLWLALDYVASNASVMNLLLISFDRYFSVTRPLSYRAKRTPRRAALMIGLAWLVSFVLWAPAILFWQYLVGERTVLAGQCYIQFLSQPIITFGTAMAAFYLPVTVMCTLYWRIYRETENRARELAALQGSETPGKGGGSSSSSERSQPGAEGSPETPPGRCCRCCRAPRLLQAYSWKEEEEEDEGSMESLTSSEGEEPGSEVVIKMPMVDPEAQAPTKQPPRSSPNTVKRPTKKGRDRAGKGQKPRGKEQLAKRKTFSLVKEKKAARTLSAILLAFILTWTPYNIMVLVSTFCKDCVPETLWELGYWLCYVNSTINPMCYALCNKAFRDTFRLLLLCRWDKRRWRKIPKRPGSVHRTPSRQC

O=C(CCCl)NCCc1ccccc1
inactive: [1] | [2] | [3] | [4] | [5] | [6] | [7] | [8] | [9] | [10] | [11] | [12] | [13] | [14] | [15] | [16]

CCC1=C(C)CN(C(=O)NCCc2ccc(S(=O)(=O)NC(=O)NC3CCC(C)CC3)cc2)C1=O (stereo not given)
inactive: [1] | [2] | [3] | [4] | [5] | [6] | [7] | [8] | [9] | [10] | [14] | [16]

Cc1ccccc1C#N
inactive: [1] | [2] | [3] | [4] | [5] | [6] | [7] | [8] | [9] | [10] | [17] | [18] | [12] | [13] | [14] | [19] | [15] | [16]

O=CC(=O)c1ccccc1
active: [2] 68.7 µM
inactive: [1] | [3] | [4] | [5] | [6] | [7] | [8] | [9] | [10] | [20] | [17] | [11] | [18] | [12] | [14] | [15] | [16]

Cc1ccccc1N1CCN(CCc2nnc3n2CCCC3)CC1
inactive: [1] | [2] | [3] | [4] | [5] | [6] | [7] | [8] | [9] | [10] | [12] | [13] | [14] | [19] | [15]

CCN(CC)CCc1nc(-c2ccccc2)no1
inactive: [1] | [2] | [3] | [4] | [5] | [6] | [7] | [8] | [9] | [10] | [11] | [18] | [12] | [14] | [16]

Cc1ccc2cccnc2c1
inactive: [1] | [2] | [3] | [4] | [5] | [6] | [7] | [8] | [9] | [10] | [20] | [17] | [11] | [18] | [12] | [14] | [19] | [15] | [16]

COc1ccc(C(C)=O)cc1
inactive: [1] | [2] | [3] | [4] | [5] | [6] | [7] | [8] | [9] | [10] | [17] | [18] | [12] | [13] | [14] | [19] | [15] | [16]

NCC(=O)CCC(=O)O
inactive: [1] | [2] | [3] | [4] | [5] | [6] | [7] | [8] | [9] | [10] | [20] | [17] | [11] | [18] | [12] | [14] | [19] | [15] | [16]

Cc1cc(-n2nc3ccc(Cl)cc3n2)c(O)c(C(C)(C)C)c1
inactive: [1] | [2] | [3] | [4] | [5] | [6] | [7] | [8] | [9] | [20] | [17] | [18] | [12] | [13] | [14] | [15] | [16]

CCCCCCCCCCCC(=O)Cl
inactive: [1] | [2] | [3] | [4] | [5] | [6] | [7] | [9] | [17] | [18] | [13] | [14] | [19] | [15] | [16]

Cc1cc(O)c(C(C)(C)C)cc1C(C)(C)C
active: [1] 27.3 µM | [3] 38.9 µM | [7] 18.2 µM | [8] 40.8 µM | [20] 18.8 µM | [17] 34.7 µM | [16] 43.3 µM
inactive: [2] | [4] | [5] | [6] | [11] | [18] | [15]

Cc1ccc(=O)n(-c2ccccc2)c1
inactive: [1] | [2] | [3] | [4] | [5] | [6] | [7] | [9] | [10] | [17] | [11] | [18] | [12] | [14] | [15] | [16]

Fc1ccc([C@@H]2CCNC[C@H]2COc2ccc3c(c2)OCO3)cc1
inactive: [1] | [2] | [3] | [4] | [5] | [6] | [7] | [8] | [9] | [12] | [13] | [14] | [16]
